Data: PubChem BioAssay (NCI)
Compounds without any hit were thinned out: in the full panel of roughly 83,000, 20% have a hit.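 Growth was measured after 48 h exposure to one concentration of compound in 96-well plates. Values under 10 count as active.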 The source made the active and inactive calls.

Experiments:
Assay in all cases: NCI-60 one-dose screen, 48 h (100 = growth as untreated, 0 = no growth, -100 = all killed)
Details in all cases: 10 µM unless noted
SR leukemia = test system: SR leukemia
RPMI-8226 leukemia = test system: RPMI-8226 leukemia
OVCAR-8 ovarian = test system: OVCAR-8 ovarian
OVCAR-5 ovarian = test system: OVCAR-5 ovarian
OVCAR-4 ovarian = test system: OVCAR-4 ovarian
SK-OV-3 ovarian = test system: SK-OV-3 ovarian
IGROV1 ovarian = test system: IGROV1 ovarian
OVCAR-3 ovarian = test system: OVCAR-3 ovarian
HS 578T breast = test system: HS 578T breast
NCI/ADR-RES ovarian = test system: NCI/ADR-RES ovarian
T-47D breast = test system: T-47D breast
BT-549 breast = test system: BT-549 breast
MDA-MB-435 melanoma = test system: MDA-MB-435 melanoma
SW-620 colon = test system: SW-620 colon
MCF7 breast = test system: MCF7 breast
HCT-116 colon = test system: HCT-116 colon
HCC-2998 colon = test system: HCC-2998 colon
KM12 colon = test system: KM12 colon

Measured: growth

O=S(=O)(Nc1cccc2ccccc12)c1ccc(-c2cnc(C3CC3)o2)cc1
inactive: SR leukemia 21.2% | RPMI-8226 leukemia 14.4% | OVCAR-8 ovarian 28.5% | OVCAR-5 ovarian 42.6% | OVCAR-4 ovarian 64.1% | SK-OV-3 ovarian 71.3% | IGROV1 ovarian 23.4% | HS 578T breast 39.1% | T-47D breast 62.4% | BT-549 breast 21.3% | SW-620 colon 24.6% | MCF7 breast 22% | HCT-116 colon 12.4% | HCC-2998 colon 21.3% | KM12 colon 10.7%
active: OVCAR-3 ovarian 7.12% | NCI/ADR-RES ovarian 7.22% | MDA-MB-435 melanoma -39.9%

COc1cc(/C=C/C(=O)c2ccc(NC(=O)CSc3nnc(-c4ccc(-c5nc6ccc(Cl)cc6[nH]5)cc4)o3)cc2)cc(OC)c1OC
inactive: SR leukemia 48.4% | RPMI-8226 leukemia 108% | OVCAR-8 ovarian 98% | OVCAR-5 ovarian 91.3% | OVCAR-4 ovarian 102% | SK-OV-3 ovarian 99% | IGROV1 ovarian 88.3% | OVCAR-3 ovarian 84.1% | HS 578T breast 90.9% | NCI/ADR-RES ovarian 84.3% | T-47D breast 106% | BT-549 breast 85.6% | MDA-MB-435 melanoma 24.1% | SW-620 colon 87.4% | MCF7 breast 91.8% | HCT-116 colon 90.5% | HCC-2998 colon 96.3% | KM12 colon 80.6%

COc1c(N2CC3CCCNC3C2)c(F)cc2c(=O)c(C(=O)N/N=C/c3ccc(F)cc3)cn(C3CC3)c12 (stereo unspecified)
inactive: RPMI-8226 leukemia 60.2% | OVCAR-8 ovarian 91.7% | OVCAR-5 ovarian 95.6% | OVCAR-4 ovarian 90.5% | SK-OV-3 ovarian 110% | IGROV1 ovarian 97.9% | OVCAR-3 ovarian 92.9% | HS 578T breast 94.4% | NCI/ADR-RES ovarian 89.4% | T-47D breast 96.1% | BT-549 breast 84.8% | MDA-MB-435 melanoma 91% | SW-620 colon 99.5% | MCF7 breast 75.9% | HCT-116 colon 67.9% | HCC-2998 colon 97.3% | KM12 colon 104%
active: SR leukemia -24.6%

ClC(Cl)c1nc(-c2ccco2)n2nc(-c3ccccc3)cc2n1
active: RPMI-8226 leukemia -25.5% | OVCAR-5 ovarian 2.76% | OVCAR-3 ovarian -29.9% | HS 578T breast -2.15% | NCI/ADR-RES ovarian 4.02% | SW-620 colon 8.35% | MCF7 breast 1.38% | HCT-116 colon 2.94% | HCC-2998 colon -53.5% | KM12 colon -27.4%
inactive: SR leukemia 87.3% | OVCAR-8 ovarian 31.7% | OVCAR-4 ovarian 36.6% | SK-OV-3 ovarian 51% | IGROV1 ovarian 76.9% | T-47D breast 32.8% | BT-549 breast 87.7% | MDA-MB-435 melanoma 24.9%

O=C1Nc2ccccc2/C1=C/c1ccc(CO)n1-c1ccc(Cl)cc1
inactive: SR leukemia 35.5% | RPMI-8226 leukemia 53.2% | OVCAR-8 ovarian 85.9% | OVCAR-5 ovarian 89.8% | OVCAR-4 ovarian 89.9% | SK-OV-3 ovarian 80% | IGROV1 ovarian 48.1% | OVCAR-3 ovarian 31.7% | HS 578T breast 59% | NCI/ADR-RES ovarian 33.9% | T-47D breast 62.9% | BT-549 breast 55.3% | SW-620 colon 32.4% | MCF7 breast 24.1% | HCT-116 colon 23.8% | HCC-2998 colon 78.3% | KM12 colon 13.4%
active: MDA-MB-435 melanoma -25.5%

CC(=O)C1=C(C)NC(NNC(N)=S)=NC1c1ccccc1 (stereo unspecified)
inactive: SR leukemia 112% | RPMI-8226 leukemia 108% | OVCAR-8 ovarian 107% | OVCAR-5 ovarian 90% | OVCAR-4 ovarian 78% | SK-OV-3 ovarian 104% | IGROV1 ovarian 77.9% | OVCAR-3 ovarian 111% | HS 578T breast 103% | NCI/ADR-RES ovarian 108% | T-47D breast 103% | BT-549 breast 92.2% | MDA-MB-435 melanoma 99.2% | SW-620 colon 96.8% | MCF7 breast 101% | HCT-116 colon 94.9% | HCC-2998 colon 103% | KM12 colon 102%

O=C1[C@H]2Cc3c([nH]c4ccccc34)[C@@H](c3c(Cl)cccc3Cl)N2C(=O)CN1C1CCN(CC2CCCCC2)CC1
inactive: RPMI-8226 leukemia 66.2% | OVCAR-8 ovarian 99.6% | OVCAR-5 ovarian 97.8% | OVCAR-4 ovarian 101% | SK-OV-3 ovarian 109% | IGROV1 ovarian 53.2% | OVCAR-3 ovarian 67.9% | HS 578T breast 73.5% | NCI/ADR-RES ovarian 91.8% | T-47D breast 94% | BT-549 breast 96.5% | MDA-MB-435 melanoma 101% | SW-620 colon 65.8% | MCF7 breast 51.9% | HCT-116 colon 35.5% | HCC-2998 colon 85.3% | KM12 colon 92%
active: SR leukemia -0.0364%

COc1ccc(S(=O)(=O)NCCCNc2nccc(-c3[nH]c(-c4ccccc4)nc3-c3ccc(Cl)c(O)c3)n2)cc1
inactive: SR leukemia 61.9% | RPMI-8226 leukemia 49.8% | OVCAR-8 ovarian 67% | OVCAR-5 ovarian 104% | OVCAR-4 ovarian 101% | SK-OV-3 ovarian 112% | IGROV1 ovarian 93.6% | OVCAR-3 ovarian 71.8% | HS 578T breast 112% | NCI/ADR-RES ovarian 103% | T-47D breast 54.4% | BT-549 breast 88.3% | MDA-MB-435 melanoma 36.9% | SW-620 colon 107% | MCF7 breast 73.2% | HCT-116 colon 57.8% | HCC-2998 colon 112% | KM12 colon 77.6%

O=C(NNc1nc2cc(F)c(F)cc2n2c(CN3CC4CNCC4C3)ccc12)c1ncccn1 (stereo unspecified)
inactive: RPMI-8226 leukemia 18.7% | OVCAR-5 ovarian 40% | OVCAR-4 ovarian 21.6% | IGROV1 ovarian 14.9% | OVCAR-3 ovarian 34.6% | HS 578T breast 71.5% | NCI/ADR-RES ovarian 62.3% | T-47D breast 13.8% | BT-549 breast 28.1% | MDA-MB-435 melanoma 20.4% | SW-620 colon 22.6% | HCT-116 colon 11.7% | HCC-2998 colon 24.7% | KM12 colon 19.2%
active: SR leukemia 1.34% | OVCAR-8 ovarian 7.54% | SK-OV-3 ovarian 7.21% | MCF7 breast 9.66%

O=C(CSc1nc2ccccc2c(=O)n1-c1ccccc1)Nc1ccc(-c2nc3ccc([N+](=O)[O-])cc3[nH]2)cc1
inactive: SR leukemia 20.9% | RPMI-8226 leukemia 67.2% | OVCAR-8 ovarian 75.5% | OVCAR-5 ovarian 86.1% | OVCAR-4 ovarian 88.6% | SK-OV-3 ovarian 106% | IGROV1 ovarian 57.9% | OVCAR-3 ovarian 63.6% | HS 578T breast 77.1% | NCI/ADR-RES ovarian 75.3% | T-47D breast 89.1% | BT-549 breast 80% | MDA-MB-435 melanoma 80.1% | SW-620 colon 43.7% | MCF7 breast 40.6% | HCT-116 colon 67.4% | HCC-2998 colon 100% | KM12 colon 91.7%

NC(N)=Nc1ccc(Oc2cccc(NC(N)=Nc3ccc(Br)cc3)c2)cn1
inactive: SR leukemia 34.5% | RPMI-8226 leukemia 51.4% | OVCAR-8 ovarian 68.1% | OVCAR-5 ovarian 66.7% | OVCAR-4 ovarian 71% | SK-OV-3 ovarian 73.6% | IGROV1 ovarian 37.9% | OVCAR-3 ovarian 64.9% | HS 578T breast 44.2% | NCI/ADR-RES ovarian 100% | T-47D breast 37.8% | BT-549 breast 99.2% | MDA-MB-435 melanoma 72.7% | SW-620 colon 76% | MCF7 breast 10.8% | HCT-116 colon 69.2% | HCC-2998 colon 79.3% | KM12 colon 66.5%

CCO/C=N/C1=C(C#N)C(c2ccc(F)cc2)c2sc3c(CC)cccc3c2O1 (stereo unspecified)
inactive: OVCAR-8 ovarian 27.2% | OVCAR-5 ovarian 29.2% | OVCAR-4 ovarian 60.4% | SK-OV-3 ovarian 64.4% | IGROV1 ovarian 23.5% | HS 578T breast 32.5% | T-47D breast 42.7% | BT-549 breast 27.7% | SW-620 colon 30.1% | MCF7 breast 14.8% | HCT-116 colon 16.2% | HCC-2998 colon 15.6% | KM12 colon 14.8%
active: SR leukemia 6.82% | RPMI-8226 leukemia 4.25% | OVCAR-3 ovarian -17.4% | NCI/ADR-RES ovarian 9.33% | MDA-MB-435 melanoma -12.9%

COc1c(N2CC3CCCNC3C2)c(F)cc2c(=O)c(C(=O)N/N=C/c3ccc(N(C)C)cc3)cn(C3CC3)c12 (stereo unspecified)
active: SR leukemia -33.5%
inactive: RPMI-8226 leukemia 62.9% | OVCAR-8 ovarian 87.3% | OVCAR-5 ovarian 95.7% | OVCAR-4 ovarian 90% | SK-OV-3 ovarian 114% | IGROV1 ovarian 58.9% | OVCAR-3 ovarian 51.2% | HS 578T breast 95.8% | NCI/ADR-RES ovarian 81.6% | T-47D breast 95.5% | BT-549 breast 121% | MDA-MB-435 melanoma 94% | SW-620 colon 80.7% | MCF7 breast 44.1% | HCT-116 colon 31.3% | HCC-2998 colon 89.4% | KM12 colon 74.5%

NS(=O)(=O)c1ccc(-n2cc(CN3CCNCC3)nn2)cc1
inactive: SR leukemia 100% | RPMI-8226 leukemia 110% | OVCAR-8 ovarian 110% | OVCAR-5 ovarian 106% | OVCAR-4 ovarian 105% | SK-OV-3 ovarian 110% | IGROV1 ovarian 112% | OVCAR-3 ovarian 111% | HS 578T breast 111% | NCI/ADR-RES ovarian 111% | T-47D breast 107% | BT-549 breast 110% | MDA-MB-435 melanoma 106% | SW-620 colon 109% | MCF7 breast 98.9% | HCT-116 colon 107% | HCC-2998 colon 101% | KM12 colon 105%

COc1cc(Nc2c(C#N)cnn3cc(-c4cnn(CC(C)(C)O)c4)cc23)ccc1Cl
inactive: SR leukemia 24.3% | RPMI-8226 leukemia 40.2% | OVCAR-8 ovarian 46.9% | OVCAR-5 ovarian 43.8% | OVCAR-4 ovarian 42.6% | OVCAR-3 ovarian 57.6% | HS 578T breast 61.9% | NCI/ADR-RES ovarian 46.5% | T-47D breast 45.1% | BT-549 breast 85.5% | MDA-MB-435 melanoma 38.3% | SW-620 colon 56.5% | MCF7 breast 48% | HCT-116 colon 40.2% | HCC-2998 colon 84.8% | KM12 colon 19.1%
active: SK-OV-3 ovarian 4.19% | IGROV1 ovarian 4.87%

COc1ccc2c(c1)c(-c1cc(N)n3nc(-c4cn(C)c5ccc(OC)cc45)cc3n1)cn2C
active: SR leukemia -12.2% | RPMI-8226 leukemia -0.83% | SW-620 colon -20.6% | HCT-116 colon -4.19%
inactive: OVCAR-8 ovarian 97.9% | OVCAR-5 ovarian 117% | OVCAR-4 ovarian 109% | SK-OV-3 ovarian 134% | IGROV1 ovarian 105% | OVCAR-3 ovarian 117% | HS 578T breast 110% | NCI/ADR-RES ovarian 120% | T-47D breast 96.2% | BT-549 breast 117% | MDA-MB-435 melanoma 112% | MCF7 breast 32.5% | HCC-2998 colon 114% | KM12 colon 96.9%

CC[C@]12C=CCN3CC[C@@]4(c5cc(NC(=O)COc6cc(O)c7c(=O)cc(-c8ccccc8)oc7c6)c(OC)cc5N(C)[C@H]4[C@@](O)(C(=O)OC)[C@@H]1OC(C)=O)[C@@H]32
active: SR leukemia -30.7% | RPMI-8226 leukemia -31.6% | OVCAR-8 ovarian -17.7% | OVCAR-5 ovarian -86% | OVCAR-4 ovarian -66.9% | SK-OV-3 ovarian -86.1% | IGROV1 ovarian -77.7% | OVCAR-3 ovarian -86.2% | HS 578T breast 2.1% | NCI/ADR-RES ovarian -49.9% | T-47D breast -60.5% | BT-549 breast -36.2% | MDA-MB-435 melanoma -44.7% | SW-620 colon 7.84% | MCF7 breast -44.3% | HCT-116 colon -89.2% | HCC-2998 colon -98.2% | KM12 colon -82.2%
